The source of these data is PubChem BioAssay.

Test [1] in a line: small molecules captured by biotinylated probe aFSTL3 – biochemical, small-molecule microarray, fluorescence 635/667, stem cell growth factor project, primary screen (AID 1064).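 Also: measures binding of the biotinylated anti-FSTL3 antibody to printed compounds.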 The following applies: higher = more signal.
Test [2] can be described thus: binders from COS7 lysate, DM2A8 probe, primary screen, torsin A project, cell lysate, small-molecule microarray, fluorescence 635/667 (AID 1065). Particulars: higher = more signal, COS7 lysate expressing mutant human TOR1A.
Test [3] can be described thus: small molecules captured by biotinylated probe aFGF2 – biochemical, small-molecule microarray, fluorescence 635/667, stem cell growth factor project, primary screen (AID 1067).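 Also: measures binding of biotinylated aFGF2 protein to printed compounds on slides; z-score merges feature fluorescence and signal-to-noise across triplicate slides.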 The following applies: higher = more signal.
The nature of test [4]: small molecules captured by biotinylated probe aFGF10 – biochemical, small-molecule microarray, fluorescence 635/667, stem cell growth factor project, primary screen (AID 1071).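 Also: score merges 667 nm spot intensity and signal to noise from triplicate slides.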 Particulars: higher = more signal.
In test [5] the target is Neurogenic locus notch homolog protein 2 (Homo sapiens) (UniProt Q04721). Put plainly: small molecules binding Notch2 protein – biochemical, small-molecule microarray, 635 nm fluorescence, stem cell growth factors, primary screen (AID 1073). Particulars: higher = more signal.
Test [6] has as its target Pro-neuregulin-1, membrane-bound isoform (Homo sapiens) (UniProt Q02297). The test is described as follows: small molecules binding neuregulin-1 protein – biochemical, small-molecule microarray, fluorescence 635/667, psychiatric disease protein project, primary screen (AID 1075).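 Also: score combines 667 nm spot fluorescence with signal to noise.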 The following applies: NRG1 binding, 635 nm fluorescence, higher = more signal.
The test system of test [7] is Neuregulin-1 EGF-like domain. Put plainly: small molecules binding NRG1 EGF domain – biochemical, small-molecule microarray, 635 nm fluorescence, primary screen (AID 1081).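 Also: binding of the protein to compounds printed on small-molecule microarray slides.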 Particulars: higher = more signal.
Test [8] can be described thus: FRG1 expression reporter modulators in myotubes – cell-based, C2C12 myotubes, firefly/Renilla luciferase, luminescence, FRG1 inhibition for FSHD, primary screen (AID 1084). The following applies: FRG1 promoter luciferase, higher = more signal, called active from +8 up or from −8 down.
The nature of test [9]: small molecules captured by biotinylated probe aFST – biochemical, small-molecule microarray, fluorescence 635/667, stem cell growth factor project, primary screen (AID 1086).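 Also: score merges 667 nm fluorescence with signal-to-noise of each printed compound spot.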 Particulars: higher = more signal.
Test [10] is described as follows: binders of probe aHhip on microarray, primary screen, stem cell growth factor project, biochemical, small-molecule microarray, fluorescence 635/667 (AID 1087).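 Also: score merges spot fluorescence at 667nm with spot signal to noise ratio.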 Particulars: higher = more signal.
Test [11] relates to PRMT1 (protein arginine N-methyltransferase 1). Put plainly: small molecules binding arginine methyltransferase PRMT1 – biochemical, small-molecule microarray, 635 nm fluorescence, primary screen (AID 1088).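 Also: binding of Prmt1 protein to compounds spotted on small-molecule microarray slides.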 Particulars: higher = more signal.
The nature of test [12]: growth effects on S. cerevisiae YJM789 – YJM789 clinical isolate, OD600, 24 h, basal, primary screen (AID 1089).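 Also: growth of clinical yeast isolate S. cerevisiae YJM 789 seeded 1000 cells per well; test concentration not given here.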 The following applies: higher = more signal, called active from +8 up or from −8 down.
Test [13] can be described thus: S. pombe growth modifiers, basal conditions – strain 972, OD600, 24 h, no modulator, primary screen (AID 1090).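 Also: basal condition with compound alone and no growth modifier present; test concentration not given here.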 Particulars: S. pombe 972 growth, higher = more signal, called active from +8 up or from −8 down.
The nature of test [14]: budding yeast growth modifiers under rapamycin – strain BY4716, OD600, 96 h, primary screen (AID 1091). Also: test concentration not given here. The following applies: S. cerevisiae BY4716 + rapamycin, higher = more signal, called active from +8 up or from −8 down.
Test [15] concerns the target Torsin-1A-interacting protein 2 (Homo sapiens) (UniProt Q8NFQ8). The test is described as follows: small molecules binding lysate-expressed LULL1 – cell lysate, human LULL1 lysate, 635/667 nm fluorescence, primary screen (AID 1092).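 Also: probe is lysate of COS7 cells overexpressing human LULL1; score merges per-feature 667 nm fluorescence with signal-to-noise.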 Particulars: small-molecule microarray, hLULL1 lysate binding, 635 nm fluorescence; higher = more signal.
The nature of test [16]: optical density change of DRC41 E. coli – strain DRC41, OD650, 24 h, E. coli filamentation project, primary screen (AID 1093).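 Also: MC1000 strain lacking acrAB efflux and sulA so SOS filamentation is blocked; test concentration not given here.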 Particulars: E. coli DRC41 growth, higher = more signal, called active from +8 up or from −8 down.
The nature of test [17]: probe aLefty2 binding to arrayed compounds – biochemical, biotinylated probe, 635/667 nm fluorescence, primary screen (AID 1094).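 Also: score merges spot fluorescence near 667 nm with spot signal-to-noise ratio.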 Particulars: small-molecule microarray, higher = more signal.
For test [18], the system named is Noggin (protein binding on small-molecule microarray). Put plainly: small molecules binding Noggin protein – biochemical, 635/667 nm fluorescence, primary screen (AID 1095).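 Also: score merges 667 nm feature fluorescence with signal to noise over triplicate slides.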 The following applies: 635 nm fluorescence, higher = more signal.
In test [19] the target is Neurogenic locus notch homolog protein 3 (Homo sapiens) (UniProt Q9UM47). The test is described as follows: small molecules binding NOTCH3 protein – biochemical, 635/667 nm fluorescence, primary screen (AID 1096). The following applies: small-molecule microarray, 635 nm fluorescence, higher = more signal.
Test [20] is described as follows: probe aEGFR binding to arrayed compounds – biochemical, biotinylated probe, 635/667 nm fluorescence, primary screen (AID 1097).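 Also: probe is a biotinylated anti-EGFR antibody binding compounds printed on slides; score combines fluorescence near 667 nm and signal to noise of each spot.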 The following applies: small-molecule microarray, higher = more signal.

Molecules are shown by their SMILES. Active and inactive are the calls of the source.

Chain of Neurogenic locus notch homolog protein 2 (Homo sapiens) (Q04721 whole entry, looked up, canonical isoform): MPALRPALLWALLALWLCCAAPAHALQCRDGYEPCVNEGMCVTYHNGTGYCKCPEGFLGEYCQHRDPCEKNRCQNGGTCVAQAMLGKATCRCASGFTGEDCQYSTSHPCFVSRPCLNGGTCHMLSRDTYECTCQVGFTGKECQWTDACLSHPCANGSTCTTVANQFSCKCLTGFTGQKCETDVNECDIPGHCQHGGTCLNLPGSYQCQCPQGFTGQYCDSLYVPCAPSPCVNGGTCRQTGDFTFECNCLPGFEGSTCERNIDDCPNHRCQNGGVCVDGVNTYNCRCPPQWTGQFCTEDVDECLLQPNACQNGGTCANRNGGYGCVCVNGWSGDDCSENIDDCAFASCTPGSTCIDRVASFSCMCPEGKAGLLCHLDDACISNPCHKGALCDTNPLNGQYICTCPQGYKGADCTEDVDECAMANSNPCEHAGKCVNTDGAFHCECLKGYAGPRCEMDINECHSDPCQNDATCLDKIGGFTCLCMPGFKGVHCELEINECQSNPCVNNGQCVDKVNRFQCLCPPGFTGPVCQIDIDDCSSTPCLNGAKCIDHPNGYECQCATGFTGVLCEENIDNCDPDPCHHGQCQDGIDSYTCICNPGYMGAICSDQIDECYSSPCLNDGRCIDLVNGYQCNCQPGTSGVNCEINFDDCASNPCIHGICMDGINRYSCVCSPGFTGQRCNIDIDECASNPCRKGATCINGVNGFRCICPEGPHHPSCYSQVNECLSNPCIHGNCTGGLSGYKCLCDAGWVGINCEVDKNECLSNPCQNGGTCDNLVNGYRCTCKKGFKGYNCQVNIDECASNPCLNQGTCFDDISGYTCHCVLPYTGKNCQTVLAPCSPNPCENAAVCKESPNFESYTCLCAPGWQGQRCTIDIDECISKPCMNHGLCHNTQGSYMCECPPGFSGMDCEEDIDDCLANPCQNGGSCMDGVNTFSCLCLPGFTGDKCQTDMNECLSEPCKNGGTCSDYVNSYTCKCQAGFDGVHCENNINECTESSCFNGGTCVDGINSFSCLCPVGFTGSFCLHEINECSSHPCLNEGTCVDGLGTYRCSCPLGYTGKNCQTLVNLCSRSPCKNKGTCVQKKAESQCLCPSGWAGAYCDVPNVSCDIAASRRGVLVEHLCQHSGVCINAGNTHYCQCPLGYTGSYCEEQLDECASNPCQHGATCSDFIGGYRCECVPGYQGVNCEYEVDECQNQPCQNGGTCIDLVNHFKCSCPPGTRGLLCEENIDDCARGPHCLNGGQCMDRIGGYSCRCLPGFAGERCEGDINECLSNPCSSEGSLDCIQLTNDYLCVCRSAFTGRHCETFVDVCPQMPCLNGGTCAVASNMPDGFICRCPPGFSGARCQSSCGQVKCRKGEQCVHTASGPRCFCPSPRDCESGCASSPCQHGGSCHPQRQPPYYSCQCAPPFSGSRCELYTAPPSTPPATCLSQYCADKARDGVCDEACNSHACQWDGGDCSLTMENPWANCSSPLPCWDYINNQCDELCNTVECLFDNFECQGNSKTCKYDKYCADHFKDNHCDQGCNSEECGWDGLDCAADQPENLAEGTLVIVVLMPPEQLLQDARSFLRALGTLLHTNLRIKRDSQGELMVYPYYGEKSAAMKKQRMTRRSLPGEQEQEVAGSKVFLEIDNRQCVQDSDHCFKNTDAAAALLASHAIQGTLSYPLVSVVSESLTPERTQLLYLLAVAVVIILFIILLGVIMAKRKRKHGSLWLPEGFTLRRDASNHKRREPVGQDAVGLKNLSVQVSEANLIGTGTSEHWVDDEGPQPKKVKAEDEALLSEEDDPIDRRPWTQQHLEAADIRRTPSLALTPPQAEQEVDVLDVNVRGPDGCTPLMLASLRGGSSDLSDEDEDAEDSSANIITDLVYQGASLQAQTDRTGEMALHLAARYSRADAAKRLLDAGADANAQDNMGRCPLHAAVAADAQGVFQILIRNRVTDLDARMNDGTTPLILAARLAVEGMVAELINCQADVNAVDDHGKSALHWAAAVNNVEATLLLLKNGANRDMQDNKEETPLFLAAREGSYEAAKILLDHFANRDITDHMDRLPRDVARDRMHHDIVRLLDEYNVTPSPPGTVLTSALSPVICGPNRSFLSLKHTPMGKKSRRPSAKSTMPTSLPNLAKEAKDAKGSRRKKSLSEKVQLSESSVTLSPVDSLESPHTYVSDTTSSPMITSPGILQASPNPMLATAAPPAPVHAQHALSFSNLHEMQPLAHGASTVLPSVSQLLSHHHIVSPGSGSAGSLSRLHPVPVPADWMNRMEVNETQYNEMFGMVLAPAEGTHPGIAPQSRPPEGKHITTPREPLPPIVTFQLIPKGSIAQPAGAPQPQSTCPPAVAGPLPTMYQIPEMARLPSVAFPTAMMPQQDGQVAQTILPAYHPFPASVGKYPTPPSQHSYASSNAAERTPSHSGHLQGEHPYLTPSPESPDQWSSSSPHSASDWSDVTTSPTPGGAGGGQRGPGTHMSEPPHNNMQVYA
Chain of Pro-neuregulin-1, membrane-bound isoform (Homo sapiens) (Q02297 whole entry, looked up, the tested form may be a part, canonical isoform): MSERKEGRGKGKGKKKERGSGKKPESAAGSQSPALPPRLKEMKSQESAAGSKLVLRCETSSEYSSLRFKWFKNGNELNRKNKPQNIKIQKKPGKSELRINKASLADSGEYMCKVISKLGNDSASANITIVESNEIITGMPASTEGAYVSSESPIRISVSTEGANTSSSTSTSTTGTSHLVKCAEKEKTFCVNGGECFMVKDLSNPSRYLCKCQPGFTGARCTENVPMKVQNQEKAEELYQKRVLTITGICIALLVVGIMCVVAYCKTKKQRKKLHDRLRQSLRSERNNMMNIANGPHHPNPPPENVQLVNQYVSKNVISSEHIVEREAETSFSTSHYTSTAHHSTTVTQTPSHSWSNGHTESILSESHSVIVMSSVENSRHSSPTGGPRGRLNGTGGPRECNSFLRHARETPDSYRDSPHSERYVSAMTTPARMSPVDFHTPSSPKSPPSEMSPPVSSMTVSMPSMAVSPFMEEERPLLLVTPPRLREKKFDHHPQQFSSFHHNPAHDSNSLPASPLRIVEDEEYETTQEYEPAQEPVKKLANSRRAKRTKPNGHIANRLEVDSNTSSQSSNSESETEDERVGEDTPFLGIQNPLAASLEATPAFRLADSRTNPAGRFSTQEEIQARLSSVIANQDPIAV
Chain of Torsin-1A-interacting protein 2 (Homo sapiens) (Q8NFQ8 whole entry, looked up): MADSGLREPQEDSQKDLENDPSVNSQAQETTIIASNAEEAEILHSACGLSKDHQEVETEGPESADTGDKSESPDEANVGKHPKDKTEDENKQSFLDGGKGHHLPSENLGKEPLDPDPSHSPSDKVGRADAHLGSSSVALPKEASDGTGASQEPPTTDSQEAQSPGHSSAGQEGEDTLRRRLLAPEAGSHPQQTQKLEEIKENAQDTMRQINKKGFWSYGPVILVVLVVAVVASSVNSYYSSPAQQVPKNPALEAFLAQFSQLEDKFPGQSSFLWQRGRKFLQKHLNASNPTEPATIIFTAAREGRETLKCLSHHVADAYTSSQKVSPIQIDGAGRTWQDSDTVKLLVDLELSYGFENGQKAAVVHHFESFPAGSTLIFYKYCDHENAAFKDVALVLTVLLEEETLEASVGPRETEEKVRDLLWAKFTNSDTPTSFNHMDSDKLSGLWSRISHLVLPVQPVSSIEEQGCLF

On to `OCCCC1=CC(c2ccc(CN3CCCC3)cc2)N(Cc2sc3ccccc3c2Cl)CC1` (stereo not given), for which the composite z-score in [1] was 1.46; in test [2], 0.41; in test [3], -0.221; in test [4], 0.828; in test [5], 0.72; in test [6] it was 0.65. The composite z-score in [7] was 1.27; in [9], 0.0562; in [10], 0.535; in test [11] it was 1.2; in test [15], 1.22; in [17] it was 0.0998. The values for the composite z-score in test [18], in [19] and in [20] were 0.895, 0.686 and 0.148, respectively. Besides, the z-score in test [8] is -0.475 (inactive); in [12], -0.72 (inactive); in test [13], -14.3 (active); in test [14], -0.628 (inactive); in [16] it was -0.271 (inactive).
Take `CC(C)N1C(=O)c2ccccc2[C@@H](C(=O)NC2CC2)[C@@H]1c1ccc(CO)cc1`: the composite z-score in [1] is -0.236; in [2] it was -0.184; in [3] it was -0.0615; in test [4], 0.0389; in test [5], -0.425; in test [6], 0.933. For the same compound, the composite z-score in test [7] is 1.3; in test [9] it was -0.593; in [10] it was -0.189; in [11], 0.672; in test [15], 0.968; in test [17], -0.117. Also, the composite z-score in test [18] was 0.521; in test [19], -0.201; in test [20], -0.156. Moreover, the z-score in [8] is 0.216 (inactive); in test [12], -0.904 (inactive); in [13], -0.826 (inactive); in test [14], -0.39 (inactive); in test [16], 0.141 (inactive).
Consider `CCOC(=O)C[C@H]1[C@H](OC(=O)c2cc3ccccc3oc2=O)[C@@H](NC(=O)Cc2ccc(OC)cc2)c2cc(OCCCO)ccc2N1C(=O)c1ccc2ccccc2n1`, for which the composite z-score in test [1] is -0.19; in test [2], 0.648; in [3], -0.127; in test [4], 0.403; in test [5], 0.848; in test [6] it was 0.35. Also, the composite z-score in test [7] was 0.996; in test [9], 0.0814; in [10], -0.123; in [11], 0.268; in [15], 0.773; in test [17], -0.11. Further, the composite z-score in test [18] is 0.68; in test [19], 1.15; in [20], -0.0241. Besides, the z-score is -1.07 (inactive) in test [8]; -0.724 (inactive) in [12]; -0.138 (inactive) in test [13]; -0.0607 (inactive) in test [14]; 1.31 (inactive) in test [16].
On to `COCCOC(=O)N1C(=O)[C@@]2(c3cc(C#CCCO)ccc31)[C@H](c1ccccc1OCCO)N1[C@H](c3ccccc3)[C@H](c3ccccc3)OC(=O)[C@H]1[C@@H]2C(=O)Nc1nc2ccccc2s1`, for which the composite z-score in test [1] is 0.406; in test [2], 1.13; in test [3] it was -0.0066; in test [4], 0.662; in test [5] it was 1.42; in test [6], 1.51. For the same compound, the composite z-score in test [7] was 1.31; in test [9] it was 0.617; in test [10], -0.254; in test [11] it was 1.55; in test [15], 2.45; in test [17] it was -0.0063. Moreover, the composite z-score in test [18] was 1.1; in test [19], 1.06; in [20], 0.113. Besides, the z-score in test [8] was 1.47 (inactive); in [12], 0.97 (inactive); in test [13] it was 1.42 (inactive); in test [14], 2.76 (inactive); in test [16], 0.0879 (inactive).
As for `CC(C)C(=C=CC[C@H](O)c1ccc(OCCO)cc1)C[C@H](O)c1ccccn1`, the composite z-score is -0.331 in test [1]; -0.0844 in [2]; -0.129 in test [3]; 0.679 in test [4]; -0.0686 in [5]; 0.243 in test [6]. The composite z-score in test [7] was 1.28; in test [9], -0.249; in test [10] it was -0.0618; in [11] it was 1.52; in test [15], 1.18; in test [17], -0.142. The composite z-score in test [18] is 1.28; in test [19], 0.481; in [20], -0.146. The z-score in [8] was -0.0915 (inactive); in [12], 0.758 (inactive); in test [13] it was -1.29 (inactive); in test [14], -0.132 (inactive); in [16], 0.714 (inactive).
Take `C=C(COC)/C(=C/C[C@H](OC(=O)c1ccncc1)c1ccccc1OCCO)c1cnc2ccccc2c1`: the composite z-score in test [1] was -0.776; in test [2] it was 0.171; in [3] it was -0.0524; in test [4], 1.18; in [5] it was 1.34; in test [6] it was 1.47. Moreover, the composite z-score in [7] is 1.24; in test [9] it was 1.07; in test [10], -0.242; in test [11] it was 1.54; in test [15], 2.94; in test [17] it was -0.345. For the same compound, the composite z-score was found to be 1.44 in test [18], 1.02 in test [19] and 0.0024 in [20]. The z-score is 1.01 (inactive) in test [8]; -1.77 (inactive) in [12]; -0.997 (inactive) in test [13]; -0.252 (inactive) in test [14]; 0.395 (inactive) in test [16].
Regarding `CCOC(=O)c1ccc(NC(=O)O[C@H]2[C@H](OC(=O)Nc3ccc4c(c3)OCO4)[C@@H](OC(=O)Nc3ccc4c(c3)OCO4)[C@@H](OC)O[C@@H]2CO)cc1`, the composite z-score in test [1] was -0.0691; in [2], 0.816; in [3], 0.0121; in [4] it was 1.03; in test [5], 1.39; in [6], 1.74. The composite z-score in [7] was 1.35; in test [9] it was 0.474; in test [10], -0.318; in [11], 1.53; in [15], 3.27; in [17], 0.119. In addition, the composite z-score in [18] is 1.07; in [19], 1; in test [20], 0.0815. The z-score in test [8] was 6.39 (inactive); in [12], 1.38 (inactive); in [13] it was 2.29 (inactive); in test [14], 7.12 (inactive); in test [16], 1.15 (inactive).
For the compound `CCCCC(O)C1C=CC2C(=O)N(c3ccccc3)C(=O)C2N1Nc1ccc(C(C)C)cc1` (stereo not given), the composite z-score in [1] is -0.158; in [2] it was -0.534; in test [3], 0.0662; in test [4], 0.47; in test [5], 1.44; in test [6], 1.85. For the same compound, the composite z-score in test [7] is 0.697; in test [9], 1.13; in test [10], -0.217; in test [11], 1.37; in test [15] it was 3.01; in [17], -0.122. Further, the composite z-score in test [18] was 0.49; in test [19], 1.03; in test [20] it was -0.067. In addition, the z-score was -0.875 (inactive) in test [8]; 0.603 (inactive) in [12]; -0.582 (inactive) in test [13]; 0.0624 (inactive) in test [14]; -1.32 (inactive) in test [16].
For the compound `COCCOC(=O)N1C(=O)[C@@]2(c3cc(C#CCC(C(=O)OC)C(=O)OC)ccc31)[C@H](C(=O)N1CCc3cc(OC)c(OC)cc3C1)[C@H]1C(=O)O[C@H](c3ccccc3)[C@H](c3ccccc3)N1[C@@H]2c1ccc(OCCO)cc1`, the composite z-score in test [1] was -0.63; in test [2] it was 0.527; in test [3], -0.0099; in [4], 0.411; in test [5], 1.31; in [6], 1.07. The composite z-score in [7] is 1.31; in test [9], 0.479; in test [10], 0.0749; in test [11], 1.54; in test [15] it was 2.73; in test [17], -0.0259. Also, the composite z-score came to 1.4 in [18], 1.08 in [19] and 0.0961 in [20]. Besides, the z-score in test [8] is 1.08 (inactive); in test [12], 1.94 (inactive); in test [13] it was 0.667 (inactive); in test [14], 4.23 (inactive); in test [16], -0.402 (inactive).
